Source: PubChem BioAssay (NCI)
This is part of a sample that, as a whole, favours compounds with a hit. Of some 83,000 tested, about 20% had one in any assay.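 Each cell line was grown in a 96-well plate and treated with one concentration of compound for 48 hours. Values below 10 were considered active.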 Values without a mark were called inactive. The source made the active and inactive calls.

What was measured:
Experiment in all cases: NCI-60 one-dose screen, 48 h (100 = growth as untreated, 0 = no growth, -100 = all killed)
Details in all cases: 10 µM unless noted
[1] = system: T-47D breast
[2] = system: BT-549 breast
[3] = system: MDA-MB-435 melanoma
[4] = system: SW-620 colon
[5] = system: MCF7 breast
[6] = system: HCT-116 colon
[7] = system: HCC-2998 colon
[8] = system: KM12 colon

SMILES	growth [1]	growth [2]	growth [3]	growth [4]	growth [5]	growth [6]	growth [7]	growth [8]
CC(C)=CCNc1ncnc2c1ncn2C1OC(CO)C(O)C1O (stereo not given)	-57% [1 mM] (active)	-51.7% [1 mM] (active)	23.9% [1 mM]	-2.16% [1 mM] (active)	-60.7% [1 mM] (active)	-13.7% [1 mM] (active)	-62.5% [1 mM] (active)	10.6% [1 mM]
CCOC(=O)c1ccccc1-c1c2ccc(=[N+](C)C)cc-2oc2cc(N(C)C)ccc12	6.72% (active)	-10.1% (active)	11.8%	15%	3.95% (active)	4.32% (active)	96.9%	7.32% (active)
C=CN(C(=O)N1CCN(c2cc3c(cc2F)c(=O)c(C(=O)O)cn3C2CC2)CC1)c1nc(-c2ccc(OC)cc2)cs1	44.1%	14.8%	19.7%	22.2%	8.52% (active)	11.4%	34.3%	21.4%
CCOc1ccc(-n2nc(C(=O)NCc3ccccc3OC)nc2-c2cc(OC)c(OC)c(OC)c2)cc1	17%	33.9%	22.1%	58%	22.1%	25.3%	57.5%	33.8%
CC(C)CCN(CCC(C)C)CC(O)c1cc2c(c3ccccc13)CCCC2 (stereo not given)	59%	103%	98.4%	59%	78.5%	50.5%	30.1%	64.6%
COc1cnc2c(c1)C(=O)c1c-2n(CCCCl)c(=O)c2ccncc12	28.9%	56.8%	79.2%	36.3%	17.9%	40.4%	75.6%	67.8%
CN(Cc1cnc2nc(N)nc(N)c2n1)c1ccc(C(=O)NC(CCC(=O)O)C(=O)O)cc1Br (stereo not given)	44.3%	61.9%	39.5%	28.6%	19%	19.8%	57.1%	28.4%
COc1cc(/C=C/C(=O)c2ccc(-n3cc(CN4CCN(c5cc6c(cc5F)c(=O)c(C(=O)O)cn6C5CC5)CC4)nn3)cc2)ccc1O	75.3%	90.4%	74%	85.4%	37.6%	-53.4% (active)	59.3%	29.9%
CN1CCN(C(=O)[C@@]2(C)CC[C@]3(C)CC[C@]4(C)C(=CC[C@@H]5[C@@]6(C)CCC(=O)NC(C)(C)[C@@H]6CC[C@]54C)[C@@H]3C2)CC1	39.2%	45.9%	46.1%	19.7%	45%	21.8%	49%	46.8%
O=S(=O)(NCCNc1nccc(-c2c(-c3cccc(O)c3)nc3occn23)n1)c1ccc(Br)cc1	11.3%	45.1%	13.1%	34.8%	17.7%	10.2%	50.7%	27%
CC1CCN(C(=O)CCCl)c2ccccc21 (stereo not given)	121%	96.3%	123%	91.3%	97.5%	97.3%	86.1%	102%
O=C(Nc1ncc(Cc2cc(C(F)(F)F)ccc2Cl)s1)c1cccs1	31.9%	46.9%	1.23% (active)	47%	30%	39.9%	64.5%	29.5%
Cc1nn(-c2ccccc2)c(N)c1N=C1NC(=O)/C(=C/c2ccc(Br)cc2)S1	85.3%	78.6%	49.7%	84.2%	78.2%	68%	111%	76%
NNCCc1ccc(NC(=O)CCCc2ccc(C(=O)Nc3ccccc3N)cc2)cc1	28.7%	71%	71.1%	57.5%	57.8%	41.6%	92.4%	81.5%
CCN1CCN(C(=O)[C@]23CC[C@@H](C)[C@H](C)[C@@H]2C2=CC[C@@H]4[C@@]5(C)C/C(=C/c6cccnc6)C(=O)C(C)(C)[C@@H]5CC[C@@]4(C)[C@]2(C)CC3)CC1	22%	41.2%	24%	13.3%	8.54% (active)	10.3%	19.6%	18.2%
C[n+]1ccc(CCc2c[nH]c3ccccc23)cc1	72.6%	98.2%	104%	100%	93.2%	97.2%	92.6%	70.8%
CCOC(=O)C1=C(C)/C(=C\c2[nH]c(C)c(C(=O)OCC)c2C)N=C1C	66.8%	98.1%	80.6%	2.24% (active)	88.2%	74.5%	109%	81.9%
O=C1/C=C/[C@@H](O)[C@@H]2C[C@@H](O)C[C@H]2/C=C/CCC[C@H](CCO)O1	-17.8% (active)	8.06% (active)	9.98% (active)	-46% (active)	-17.1% (active)	-62.5% (active)	1.71% (active)	-54.3% (active)
S=C(c1ccc2c(c1)OCO2)N1CCN(c2cccc(Cl)c2)CC1	11.6%	52.4%	-37.7% (active)	4.12% (active)	-0.55% (active)	13.7%	-13.1% (active)	12.6%
Cc1ccc(C(=O)c2ccc(CC(=O)NN3C(=O)c4ccccc4C3=O)n2C)cc1	98.3%	110%	99.6%	99.3%	91.4%	107%	104%	102%
Cn1cc(-c2csc(-c3cn(CCCN4CCOCC4)c4ccccc34)n2)c2cccnc21	62.1%	88.7%	91.6%	94.6%	85.6%	84.4%	92.9%	85.4%
COc1ccc(/C=C/C(=O)c2ccc(NC(=O)CSc3nc4c([nH]3)c(=O)n(C)c(=O)n4C)cc2)cc1OC	76.9%	59%	88.5%	96.2%	40.7%	59.3%	75.9%	72.3%
O=C(O)COc1ccc(Cl)c(Cl)c1	95.7%	120%	104%	109%	108%	109%	106%	110%
CC(=O)c1ccc(Nc2nccc(-c3ccc4ccccc4c3)n2)cc1	88.1%	101%	69.1%	98.6%	75.8%	104%	104%	81.8%
CN1C(=O)/C(=C2\SC(=Nc3ccccc3)N(Nc3ccccc3)C2=O)c2ccccc21	82.2%	109%	106%	98.3%	86.2%	104%	113%	103%
COc1ccc(C2=NN(C(C)=O)C(c3cn(-c4ccccc4)nc3-c3ccc(Cl)cc3)C2)cc1 (stereo not given)	7.93% (active)	48.4%	34.2%	17.3%	21.8%	-11.6% (active)	36.3%	29.6%
C=CCOC(=O)C1=C(C)N(CC)C(=O)NC1c1c(Cl)n(C)c2ccccc12 (stereo not given)	91%	102%	98.1%	101%	98.7%	90%	91.2%	85.7%
COc1ccc2cc(-c3ccnc4c(N=Nc5ccc(Cl)cc5)c(N)nn34)ccc2c1	94.5%	99.9%	105%	101%	97.3%	99.7%	97.6%	103%
O=C(CCl)NNc1nccc(Nc2ccc(S(=O)(=O)Nc3ccncc3)cc2)n1	15.9%	25.6%	41.3%	28.5%	22.3%	10.7%	95.3%	62%
C#CC#CC#CC#CC#CC#CC#CC#CC[C@@H]1OC[C@@H](COC(=O)O[C@@H](C(=O)O[C@H]2C[C@@]3(O)[C@@H](OC(=O)c4ccccc4)[C@@H]4[C@]5(OC(C)=O)CO[C@@H]5C[C@H](O)[C@@]4(C)C(=O)[C@H](OC(C)=O)C(=C2C)C3(C)C)[C@@H](NC(=O)c2ccccc2)c2ccccc2)O1	91.3%	17%	101%	101%	13.6%	7.34% (active)	-43.9% (active)	96.6%
